The values that follow come from PubChem BioAssay (NCI).

This is part of a sample that, as a whole, favours compounds with a hit. Of some 79,000 tested, about 15% had one in any assay. Unmarked numbers belong to inactive results. Active and inactive are the calls of the source. Cut-off read from the data, not from the text of the source: active = growth inhibition above about 70%; inactive = the rest.

Experiment [1] is described as follows: NCI Yeast Anticancer Drug Screen. Data for the rad50 strain (AID 155).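 Note: 0% = growth of vehicle-only cultures of the same strain.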 As to conditions: S. cerevisiae rad50 strain growth inhibition; at 50.0 µM; hits give high values. The method, boiled down: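 Yeast carrying a defined DNA repair defect were exposed to test compounds, and growth was compared with vehicle-treated controls to give percent inhibition.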
A short description of experiment [2]: NCI Yeast Anticancer Drug Screen. Data for the mec2-1 strain (AID 157). As to conditions: S. cerevisiae mec2-1 strain, at 50.0 µM, hits give high values. The method, boiled down: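 Cells of the genetically defined mec2-1 yeast strain are incubated with test compound. Inhibition of growth is calculated against vehicle-treated controls.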
A short description of experiment [3]: NCI Yeast Anticancer Drug Screen. Data for the sgs1 mgt1 strain (AID 161).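 Note: 0% = growth of cultures given vehicle only.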 As to conditions: S. cerevisiae sgs1 mgt1 strain, at 50.0 µM, hits give high values. The method, boiled down: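 Genetically altered yeast, compound exposure, growth inhibition relative to vehicle.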
Experiment [4] is described as follows: NCI Yeast Anticancer Drug Screen. Data for the cln2 rad14 strain (AID 165).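 Note: 0% = growth equal to vehicle treated cultures.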 The conditions noted are these: S. cerevisiae cln2 rad14 strain, at 50.0 µM, hits give high values. The method, boiled down:
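The screen exposed genetically defined yeast (cln2 rad14) to test compounds and scored growth inhibition relative to vehicle-treated controls.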

The nature of experiment [5]: NCI Yeast Anticancer Drug Screen. Data for the bub3 strain (AID 167). As to conditions: S. cerevisiae bub3 mutant strain, at 50.0 µM, hits give high values. The method, boiled down: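 Compounds were applied to a genetically altered yeast strain carrying a cell-cycle control defect. Growth inhibition was scored against vehicle-treated controls.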
Experiment [6] can be described thus: NCI Yeast Anticancer Drug Screen. Data for the mlh1 rad18 strain (AID 175). As to conditions: S. cerevisiae mlh1 rad18 strain growth inhibition; at 50.0 µM; hits give high values. The method, boiled down: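 Compound-treated yeast growth, normalised to vehicle controls. Strain bears defined DNA repair mutations.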

Regarding `Cc1ccc(C)c(CN(C)C)c1O`, the growth inhibition is -0.8% in experiment [1]; -1.45% in experiment [2]; 4.9% in experiment [3]; 25.1% in experiment [4]; -11.1% in experiment [5]; 22.9% in experiment [6].

For the compound `CCCCCCCCCCCCCC/C=C\C(CC(=O)O)C(=O)O` (stereo unspecified), the growth inhibition in experiment [1] was 4.6%; in experiment [2], -15.5%; in experiment [3] it was 6.1%; in experiment [4], -32.6%; in experiment [5], -28.4%; in experiment [6] it was -19.2%.

Take `NC(=S)c1c(N)n(C2OC(CO)C(O)C2O)c2ncnc(N)c12` (stereo unspecified): the growth inhibition was 7.2% in experiment [1]; -9.7% in experiment [2]; 7.1% in experiment [3]; -3.15% in experiment [4]; -5.5% in experiment [5]; 2.55% in experiment [6].

`FC(F)(F)c1cc(NC2=NCCN=C(Nc3cc(C(F)(F)F)cc(C(F)(F)F)c3)SS2)cc(C(F)(F)F)c1`: the growth inhibition in experiment [1] is -14.1%; in experiment [2], -29.7%; in experiment [3] it was -10.8%; in experiment [4], -2%; in experiment [5], -22%; in experiment [6], -15.6%.

Consider `CN1CCN(C(=S)S)CC1`, for which the growth inhibition was 0.3% in experiment [1]; -2.5% in experiment [2]; 4.75% in experiment [3]; 2.15% in experiment [4]; 3.5% in experiment [5]; 5.15% in experiment [6].

On to `OCC1CCC(O)C(CO)N1` (stereo unspecified), for which the growth inhibition is -6.65% in experiment [1]; -29.6% in experiment [2]; -22.7% in experiment [3]; 8.85% in experiment [4]; -16.2% in experiment [5]; -15.8% in experiment [6].

Consider `CCN(CC)CCCC(C)NC(=S)N/N=C(\C)c1ccccn1` (stereo unspecified), for which the growth inhibition was 60.6% in experiment [1]; 47.6% in experiment [2]; 41% in experiment [3]; 11.2% in experiment [4]; 29.1% in experiment [5]; 42.7% in experiment [6].

For the compound `O=C(N/N=C\c1ccc(Cl)cc1Cl)c1ccncc1`, the growth inhibition in experiment [1] was 1%; in experiment [2], 6.85%; in experiment [3], 5.15%; in experiment [4], 19.2%; in experiment [5] it was -7%; in experiment [6], 3.5%.

Regarding `CN1CCCN(C(c2ccccc2)c2ccc(Br)cc2)CC1` (stereo unspecified), the growth inhibition was 40% in experiment [1]; 1.95% in experiment [2]; 19.8% in experiment [3]; 24.1% in experiment [4]; 30.9% in experiment [5]; 46% in experiment [6].

For the compound `CSc1cnc2ccccc2n1`, the growth inhibition in experiment [1] was 5.55%; in experiment [2] it was -5.95%; in experiment [3], -10.6%; in experiment [4], 13.1%; in experiment [5], -0.85%; in experiment [6], -3.9%.

For `C[n+]1c(/C=C\C=C\N2CCCCC2)sc2ccccc21`, the growth inhibition is 28.7% in experiment [1]; 14.6% in experiment [2]; 34.4% in experiment [3]; 2.45% in experiment [4]; 31.6% in experiment [5]; 27.9% in experiment [6].

With `O=S(Cc1ccccc1)/C(=C/NC(=S)Nc1cc(Cl)ccc1Cl)c1ccccc1` (stereo unspecified), the growth inhibition in experiment [1] is 3.6%; in experiment [2], 7.05%; in experiment [3], 14.4%; in experiment [4] it was 5.6%; in experiment [5], 5.35%; in experiment [6], 7.1%.

Regarding `C=C(C)[C@@H]1CC[C@]2(CO)CC[C@]3(C)[C@H](CC[C@@H]4[C@@]5(C)CC[C@H](O)C(C)(C)[C@@H]5CC[C@]43C)[C@@H]12`, the growth inhibition in experiment [1] was 15.6%; in experiment [2], -4.3%; in experiment [3], -18.1%; in experiment [4], 11.8%; in experiment [5], -11.7%; in experiment [6], 29.1%.

In the case of `Cc1cccc(C)c1NC(=S)/N=C\c1c(O)[nH]c(=O)[nH]c1=O`, the growth inhibition in experiment [1] was -67%; in experiment [2], -27.2%; in experiment [3] it was -32.3%; in experiment [4], -24.3%; in experiment [5], -46.1%; in experiment [6], -57.2%.

As to `C=C1CC2(OC1=O)C(=O)N(C)c1ccc(I)cc12` (stereo unspecified), the growth inhibition was 91.3% (active) in experiment [1]; 93.2% (active) in experiment [2]; 92.1% (active) in experiment [3]; 90.5% (active) in experiment [4]; 91.5% (active) in experiment [5]; 91.2% (active) in experiment [6].

Regarding `Cc1onc(-c2c(F)cccc2Cl)c1-c1ncc(-c2ccc(Br)cc2)o1`, the growth inhibition was -13.4% in experiment [1]; -15.9% in experiment [2]; -9.75% in experiment [3]; 9.45% in experiment [4]; -15.5% in experiment [5]; 9.7% in experiment [6].

In the case of `CCCCCC(=O)OCCC1CCCCC1`, the growth inhibition in experiment [1] is 25.6%; in experiment [2], 9.3%; in experiment [3] it was 18.7%; in experiment [4] it was -6.7%; in experiment [5] it was 11.6%; in experiment [6], 31.2%.

In the case of `Cc1cc(C(=O)c2ccccc2)cc(C)c1O`, the growth inhibition in experiment [1] was 12.2%; in experiment [2], -3.35%; in experiment [3], 12.8%; in experiment [4], 5.2%; in experiment [5], -0.4%; in experiment [6], 30.4%.

With `CC(C)c1ncc([N+](=O)[O-])n1C`, the growth inhibition is -13.2% in experiment [1]; 2.9% in experiment [2]; -16.6% in experiment [3]; -30.1% in experiment [4]; 6.15% in experiment [5]; 8.75% in experiment [6].

For `C=CC1=NC(C)(C)CC(C)O1` (stereo unspecified), the growth inhibition was 8% in experiment [1]; -15.2% in experiment [2]; 9.75% in experiment [3]; 25.4% in experiment [4]; 11.5% in experiment [5]; 9.75% in experiment [6].

As to `N#CC1(O)CCCCC1`, the growth inhibition in experiment [1] was 42.6%; in experiment [2] it was 10.6%; in experiment [3] it was 14.7%; in experiment [4] it was 23.2%; in experiment [5], 17.9%; in experiment [6] it was 28.4%.
